Assay results reported in PubChem BioAssay (NCI).
The panel holds about 79,000 compounds, 15% with a hit somewhere; the sample as a whole holds those more often. The source made the active and inactive calls. No stated cut-off is given here; in the data, active means growth inhibition above about 70%; inactive means the rest.

Columns and labels:
[1] = NCI Yeast Anticancer Drug Screen. Data for the rad52 strain (AID 147);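 further: 0% = growth of vehicle-treated control cultures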; details: S. cerevisiae rad52 mutant growth inhibition, stronger effect = higher value
Method in brief: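 The repair-mutant yeast strain was incubated with compounds, then growth was read and inhibition derived relative to vehicle.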

[2] = NCI Yeast Anticancer Drug Screen. Data for the wt1 strain (AID 149);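 further: 0% = growth of vehicle-treated wt1 cultures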; details: S. cerevisiae wt1 strain (SPY 50644) growth inhibition, stronger effect = higher value
Method in brief: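 The wt1 strain was treated with compounds, and growth was compared with vehicle-treated cultures to give inhibition.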

[3] = NCI Yeast Anticancer Drug Screen. Data for the rad50EPP+ strain (AID 151);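 further: 0% = growth of vehicle-treated control cultures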; details: S. cerevisiae rad50 mutant strain, stronger effect = higher value
Method in brief: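 Vehicle-normalised growth inhibition; rad50EPP+ yeast strain, altered in DNA damage repair, compound-treated.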

[4] = NCI Yeast Anticancer Drug Screen. Data for the mgt1 strain (AID 153); details: S. cerevisiae mgt1 mutant growth inhibition, stronger effect = higher value
Method in brief: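 Vehicle-normalized growth inhibition is determined in mgt1 yeast, a strain selected for a defined alteration in DNA repair or cell cycle control.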

[5] = NCI Yeast Anticancer Drug Screen. Data for the rad50 strain (AID 155);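 further: 0% = growth of vehicle-only cultures of the same strain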; details: S. cerevisiae rad50 strain growth inhibition, stronger effect = higher value
Method in brief: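 Cells are treated with compound, grown, and their growth is then scored against vehicle-only cultures of the same repair-deficient yeast strain.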

[6] = NCI Yeast Anticancer Drug Screen. Data for the mec2-1 strain (AID 157); details: S. cerevisiae mec2-1 strain, stronger effect = higher value
Method in brief: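 Mutant yeast (mec2-1) grown with compound; growth inhibition relative to vehicle control reported.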

[7] = NCI Yeast Anticancer Drug Screen. Data for the rad14 strain (AID 159);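 further: 0% = growth of vehicle-treated control cultures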; details: S. cerevisiae rad14 strain growth inhibition, stronger effect = higher value
Method in brief: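 Readout: yeast growth inhibition, referenced to vehicle-only cultures. Strain bears a defined alteration in DNA damage repair.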

[8] = NCI Yeast Anticancer Drug Screen. Data for the sgs1 mgt1 strain (AID 161);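 further: 0% = growth of cultures given vehicle only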; details: S. cerevisiae sgs1 mgt1 strain, stronger effect = higher value
Method in brief: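 Yeast cells carrying a defined DNA-repair defect were exposed to test compounds. Growth inhibition was measured relative to vehicle-treated controls.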

[9] = NCI Yeast Anticancer Drug Screen. Data for the cln2 rad14 strain (AID 165);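 further: 0% = growth equal to vehicle treated cultures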; details: S. cerevisiae cln2 rad14 strain, stronger effect = higher value
Method in brief: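 Readout is yeast growth inhibition versus vehicle-treated controls, using a strain with cln2 and rad14 alterations exposed to compound.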

[10] = NCI Yeast Anticancer Drug Screen. Data for the bub3 strain (AID 167); details: S. cerevisiae bub3 mutant strain, stronger effect = higher value
Method in brief: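 Part of a panel of yeast mutants defective in DNA damage repair or cell cycle regulation. Each strain is grown with compound, and inhibition is calculated relative to solvent-treated cultures.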

[11] = NCI Yeast Anticancer Drug Screen. Data for the wt2 strain (AID 169);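 further: 0% = growth of vehicle-treated yeast cultures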; details: S. cerevisiae wt2 strain growth inhibition, stronger effect = higher value
Method in brief: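 Against vehicle-treated controls, the growth of yeast exposed to each compound was compared, and the inhibition was recorded.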

[12] = NCI Yeast Anticancer Drug Screen. Data for the mlh1 strain (AID 171);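 further: 0% = growth of vehicle-treated control cultures of the same strain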; details: S. cerevisiae mlh1 strain growth inhibition, stronger effect = higher value
Method in brief: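 Measured: yeast growth. Reference: vehicle-treated controls. Organism: strain with a defined alteration affecting DNA damage repair or cell cycle control, treated with compound.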

[13] = NCI Yeast Anticancer Drug Screen. Data for the sgs1 strain (AID 173);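 further: 0% = growth of vehicle-only control cultures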; details: S. cerevisiae sgs1 mutant, stronger effect = higher value
Method in brief: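 Each compound was added to cultures of the altered yeast strain. Growth was recorded, and inhibition was derived by comparison with vehicle controls.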

[14] = NCI Yeast Anticancer Drug Screen. Data for the mlh1 rad18 strain (AID 175); details: S. cerevisiae mlh1 rad18 strain growth inhibition, stronger effect = higher value
Method in brief: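 Genetically defined yeast (DNA repair-deficient) exposed to compounds; growth inhibition determined relative to vehicle.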

[15] = NCI Yeast Anticancer Drug Screen. Data for the rad18 strain (AID 177); details: S. cerevisiae rad18 mutant growth inhibition, stronger effect = higher value
Method in brief: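 Vehicle-treated cultures served as the baseline for scoring compound-induced growth inhibition in DNA-repair-mutant yeast.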

[16] = NCI Yeast Anticancer Drug Screen. Data for the CLN2oe strain (AID 163);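 further: 0% = growth of vehicle-only control cultures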; details: S. cerevisiae CLN2oe strain, stronger effect = higher value
Method in brief: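 Compounds are applied to yeast harbouring a defined cell-cycle control change; reduced growth compared with vehicle-treated controls gives the value.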

[17] = at 5.0 µM (retest, dose inferred, filed as 0.5)
[18] = at 50.0 µM (retest, dose inferred, filed as 5.0)

Measured: growth inhibition

Nc1ccc2c(c1)C(=O)c1cccc(N)c1C2=O
inactive: [1]; at 1.2 µM 6% | [1]; at 3.7 µM 38% | [2]; at 1.2 µM -1% | [2]; at 3.7 µM 6% | [2]; at 11.0 µM 24% | [2]; at 33.0 µM 49% | [2]; at 100.0 µM 61% | [3]; at 1.2 µM 9% | [3]; at 3.7 µM 50% | [4]; at 1.2 µM -1% | [4]; at 3.7 µM 4% | [4]; at 11.0 µM 21% | [4]; at 33.0 µM 63% | [5]; at 1.2 µM 10% | [5]; at 3.7 µM 45% | [5]; [17] 51% | [6]; at 1.2 µM 4% | [6]; at 3.7 µM 16% | [6]; [17] 17% | [6]; at 11.0 µM 38% | [6]; at 33.0 µM 64% | [6]; [18] 68% | [6]; at 50.0 µM 53.9% | [7]; at 1.2 µM 5% | [7]; at 3.7 µM 11% | [7]; at 11.0 µM 29% | [7]; at 33.0 µM 57% | [8]; [17] -9% | [8]; [18] 66% | [8]; at 50.0 µM 42.9% | [9]; [17] 8% | [9]; at 50.0 µM 54.6% | [10]; at 1.2 µM -1% | [10]; at 3.7 µM 2% | [10]; [17] 6% | [10]; at 11.0 µM 25% | [10]; at 50.0 µM 57.1% | [11]; at 1.2 µM -2% | [11]; at 3.7 µM 11% | [11]; at 11.0 µM 19% | [11]; at 33.0 µM 56% | [12]; at 1.2 µM 0% | [12]; at 3.7 µM 7% | [12]; at 11.0 µM 32% | [13]; at 1.2 µM -4% | [13]; at 3.7 µM 3% | [13]; at 11.0 µM 37% | [14]; [17] 18% | [15]; at 1.2 µM 5% | [15]; at 3.7 µM 39%
active: [1]; at 11.0 µM 89% | [1]; at 33.0 µM 93% | [1]; at 100.0 µM 92% | [3]; at 11.0 µM 92% | [3]; at 33.0 µM 97% | [3]; at 100.0 µM 92% | [4]; at 100.0 µM 81% | [5]; at 11.0 µM 92% | [5]; at 33.0 µM 95% | [5]; [18] 93% | [5]; at 50.0 µM 89.8% | [5]; at 100.0 µM 93% | [6]; at 100.0 µM 82% | [7]; at 100.0 µM 88% | [9]; [18] 77% | [10]; at 33.0 µM 72% | [10]; [18] 89% | [10]; at 100.0 µM 87% | [11]; at 100.0 µM 72% | [12]; at 33.0 µM 74% | [12]; at 100.0 µM 85% | [13]; at 33.0 µM 79% | [13]; at 100.0 µM 85% | [14]; [18] 93% | [14]; at 50.0 µM 72.5% | [15]; at 11.0 µM 91% | [15]; at 33.0 µM 97% | [15]; at 100.0 µM 93%

CCC(C)COC(=O)c1ccc(N=Cc2ccc(C=Nc3ccc(C(=O)OCC(C)CC)cc3)cc2)cc1 (stereo unspecified)
active: [5]; [17] 96% | [5]; [18] 96% | [8]; [17] 98% | [8]; [18] 98% | [8]; at 50.0 µM 70.3%
inactive: [1]; at 1.2 µM -2% | [1]; at 3.7 µM -3% | [1]; at 11.0 µM 6% | [1]; at 33.0 µM 4% | [1]; at 100.0 µM 13% | [2]; at 1.2 µM -1% | [2]; at 3.7 µM -4% | [2]; at 11.0 µM -2% | [2]; at 33.0 µM -1% | [2]; at 100.0 µM 3% | [3]; at 1.2 µM 5% | [3]; at 3.7 µM 5% | [3]; at 11.0 µM 16% | [3]; at 33.0 µM 32% | [3]; at 100.0 µM 49% | [4]; at 1.2 µM 1% | [4]; at 3.7 µM 1% | [4]; at 11.0 µM -4% | [4]; at 33.0 µM -6% | [4]; at 100.0 µM 6% | [5]; at 1.2 µM -2% | [5]; at 3.7 µM -9% | [5]; at 11.0 µM -2% | [5]; at 33.0 µM 3% | [5]; at 50.0 µM 28.8% | [5]; at 100.0 µM 21% | [6]; at 1.2 µM -3% | [6]; at 3.7 µM -2% | [6]; [17] 13% | [6]; at 11.0 µM 3% | [6]; at 33.0 µM 4% | [6]; [18] 13% | [6]; at 50.0 µM 49.6% | [6]; at 100.0 µM 8% | [7]; at 1.2 µM -1% | [7]; at 3.7 µM 1% | [7]; at 11.0 µM 4% | [7]; at 33.0 µM 2% | [7]; at 100.0 µM 11% | [9]; [17] 12% | [9]; [18] 12% | [9]; at 50.0 µM 41% | [10]; at 1.2 µM 7% | [10]; at 3.7 µM 3% | [10]; [17] 3% | [10]; at 11.0 µM 6% | [10]; at 33.0 µM 10% | [10]; [18] 3% | [10]; at 50.0 µM 62.1% | [10]; at 100.0 µM 10% | [14]; [17] 50% | [14]; [18] 50% | [14]; at 50.0 µM 57.1%

CCOC(=O)c1cnc2c(C(F)(F)F)cccc2c1N=[N+]=[N-]
active: [1]; at 100.0 µM 95% | [2]; at 100.0 µM 87% | [3]; at 33.0 µM 86% | [3]; at 100.0 µM 97% | [4]; at 100.0 µM 93% | [5]; at 100.0 µM 95% | [6]; at 100.0 µM 89% | [7]; at 100.0 µM 98% | [16]; at 100.0 µM 73% | [10]; [18] 91% | [10]; at 100.0 µM 92% | [11]; at 100.0 µM 99% | [12]; at 100.0 µM 98% | [13]; at 100.0 µM 97% | [14]; at 50.0 µM 94.8% | [15]; at 100.0 µM 94%
inactive: [1]; at 1.2 µM 3% | [1]; at 3.7 µM 2% | [1]; at 11.0 µM 2% | [1]; at 33.0 µM 42% | [2]; at 1.2 µM 10% | [2]; at 3.7 µM 1% | [2]; at 11.0 µM 1% | [2]; at 33.0 µM 37% | [3]; at 1.2 µM 4% | [3]; at 3.7 µM 0% | [3]; at 11.0 µM -5% | [4]; at 1.2 µM 0% | [4]; at 3.7 µM -2% | [4]; at 11.0 µM 1% | [4]; at 33.0 µM 52% | [5]; at 1.2 µM -6% | [5]; at 3.7 µM -17% | [5]; [17] 15% | [5]; at 11.0 µM 20% | [5]; at 33.0 µM 42% | [5]; [18] 8% | [5]; at 50.0 µM 29.4% | [6]; at 1.2 µM -3% | [6]; at 3.7 µM -4% | [6]; [17] 2% | [6]; at 11.0 µM -4% | [6]; at 33.0 µM 25% | [6]; [18] -5% | [6]; at 50.0 µM 17.6% | [7]; at 1.2 µM 3% | [7]; at 3.7 µM 4% | [7]; at 11.0 µM 3% | [7]; at 33.0 µM 52% | [8]; [17] 5% | [8]; [18] 31% | [8]; at 50.0 µM 0.9% | [16]; at 1.2 µM -1% | [16]; at 3.7 µM -1% | [16]; at 11.0 µM -2% | [16]; at 33.0 µM 21% | [10]; at 1.2 µM -2% | [10]; at 3.7 µM -3% | [10]; [17] -3% | [10]; at 11.0 µM -4% | [10]; at 33.0 µM 20% | [10]; at 50.0 µM 67.3% | [11]; at 1.2 µM -1% | [11]; at 3.7 µM 1% | [11]; at 11.0 µM 2% | [11]; at 33.0 µM 68% | [12]; at 1.2 µM -1% | [12]; at 3.7 µM 0% | [12]; at 11.0 µM -1% | [12]; at 33.0 µM 56% | [13]; at 1.2 µM 1% | [13]; at 3.7 µM -2% | [13]; at 11.0 µM -7% | [13]; at 33.0 µM 67% | [14]; [17] 1% | [14]; [18] 21% | [15]; at 1.2 µM -5% | [15]; at 3.7 µM -8% | [15]; at 11.0 µM -10% | [15]; at 33.0 µM 40%
